Values without a mark were called inactive. Results filed as inconclusive are left out. Where a call stands in place of a potency, no number is given. Calls of active or inactive are those of the source. Unless noted, the call rests on the fitted dose curve; in most records, active means well fitted curve in the direction sought with a large enough effect; inconclusive means small, poorly fitted or top-dose-only effect, or another doubt; inactive means no such curve, though single readings can be large; an effect the other way counts as inactive or inconclusive.
Tests used:
[1] = target: T1, Tyrosine-protein phosphatase non-receptor type substrate 1 (Homo sapiens) + Leukocyte surface antigen CD47 (Homo sapiens) (UniProt P78324+Q08722); test: CD47-SIRPalpha protein protein interaction - HTRF assay qHTS validation (AID 1347058; active means well fitted curve in the direction sought with a large enough effect in the signal ratio, not every such curve was filed as active; the % refers to the signal ratio;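 further: recombinant soluble extracellular CD47 with His tag and biotinylated SIRPalpha domains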)
T1 sequence (P78324 whole entry, looked up, the tested form may be a part): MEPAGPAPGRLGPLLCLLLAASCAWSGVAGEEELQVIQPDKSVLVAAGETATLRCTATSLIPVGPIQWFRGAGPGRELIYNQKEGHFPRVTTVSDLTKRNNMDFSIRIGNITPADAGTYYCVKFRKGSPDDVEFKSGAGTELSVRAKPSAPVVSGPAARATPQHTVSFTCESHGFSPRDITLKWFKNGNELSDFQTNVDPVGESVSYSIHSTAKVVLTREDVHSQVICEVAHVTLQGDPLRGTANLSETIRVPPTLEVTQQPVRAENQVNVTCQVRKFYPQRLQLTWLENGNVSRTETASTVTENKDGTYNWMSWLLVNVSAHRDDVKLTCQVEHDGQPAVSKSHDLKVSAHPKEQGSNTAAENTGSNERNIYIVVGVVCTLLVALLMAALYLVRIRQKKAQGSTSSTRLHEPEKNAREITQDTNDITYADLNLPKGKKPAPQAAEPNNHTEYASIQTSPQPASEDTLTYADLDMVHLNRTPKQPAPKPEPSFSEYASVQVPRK
T1 sequence (Q08722 whole entry, looked up, the tested form may be a part): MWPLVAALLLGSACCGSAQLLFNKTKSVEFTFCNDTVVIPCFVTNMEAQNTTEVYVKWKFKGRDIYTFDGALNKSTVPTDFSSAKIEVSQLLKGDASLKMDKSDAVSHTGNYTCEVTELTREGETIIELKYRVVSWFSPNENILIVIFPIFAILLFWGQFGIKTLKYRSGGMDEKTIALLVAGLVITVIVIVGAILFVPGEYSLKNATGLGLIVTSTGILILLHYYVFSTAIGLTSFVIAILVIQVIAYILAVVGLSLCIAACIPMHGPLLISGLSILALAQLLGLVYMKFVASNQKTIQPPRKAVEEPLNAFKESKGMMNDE
Outline: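 TR-FRET read (Ch1/Ch2 ratio) of soluble extracellular CD47 and Avi-biotinylated SIRPalpha domains in PBS pH 7.4 with 0.05% IGEPAL; 7-point compound titration. Sequential 30 min room-temperature steps; non-biotinylated SIRPalpha as control inhibitor.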

[2] = target: T1, Tyrosine-protein phosphatase non-receptor type substrate 1 (Homo sapiens) + Leukocyte surface antigen CD47 (Homo sapiens); test: CD47-SIRPalpha protein protein interaction - Alpha assay qHTS validation (AID 1347059);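 further: bead proximity luminescence from CD47 binding SIRPalpha after compound preincubation with SIRPalpha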; further: potency means the concentration at half of the fitted maximal effect
Outline: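 Binding is measured by AlphaScreen proximity: Ni-NTA acceptor beads capture His-CD47, streptavidin donor beads capture biotin-SIRPalpha. Each of three additions (SIRPalpha with compound, CD47, beads) incubates 30 min at room temperature protected from light.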

[3] = target: Parathyroid hormone/parathyroid hormone-related peptide receptor (Homo sapiens) (UniProt Q03431); test: qHTS for PTHR1 Agonists: Optimization Screen against the NCGC LOPAC library (AID 1347079);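 further: GloSensor cAMP luminescence in HEK-293 GP2 cells expressing human PTHR1 with IBMX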; further: potency means the concentration at half of the fitted maximal effect
Parathyroid hormone/parathyroid hormone-related peptide receptor (Homo sapiens), sequence (Q03431 whole entry, looked up): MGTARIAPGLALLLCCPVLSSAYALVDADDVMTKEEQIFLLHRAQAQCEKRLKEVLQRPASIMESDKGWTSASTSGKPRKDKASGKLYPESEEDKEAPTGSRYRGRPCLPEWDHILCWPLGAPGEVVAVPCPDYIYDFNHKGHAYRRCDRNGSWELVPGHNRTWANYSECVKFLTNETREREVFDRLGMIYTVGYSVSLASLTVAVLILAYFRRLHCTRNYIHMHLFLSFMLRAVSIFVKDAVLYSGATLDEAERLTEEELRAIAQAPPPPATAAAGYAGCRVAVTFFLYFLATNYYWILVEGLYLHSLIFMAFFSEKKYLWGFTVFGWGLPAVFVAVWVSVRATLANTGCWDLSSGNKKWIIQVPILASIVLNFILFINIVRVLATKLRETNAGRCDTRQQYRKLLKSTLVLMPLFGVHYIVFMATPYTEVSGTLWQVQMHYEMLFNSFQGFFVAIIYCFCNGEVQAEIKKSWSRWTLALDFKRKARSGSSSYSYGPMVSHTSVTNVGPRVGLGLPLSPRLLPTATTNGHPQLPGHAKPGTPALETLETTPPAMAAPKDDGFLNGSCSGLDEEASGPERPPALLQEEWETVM
Outline: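 Agonist readout: GloSensor cAMP luminescence, read after 15 min at room temperature. HEK-293-derived GP2 line carries PTHR1; compounds tested as a titration for 1 hr at 37C in presence of IBMX. M-PTH (1-15) served as control.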

[4] = target: N-terminal Xaa-Pro-Lys N-methyltransferase 1 (Homo sapiens) (UniProt Q9BV86); test: qHTS Assay for Inhibitors of N-terminal methyltransferase 1 (NTMT1): LOPAC validation of the NTMT1 SAHH-coupled ThioGlo3 Assay (AID 1347143);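 further: SAH from peptide methylation measured as thiol fluorescence via SAHH coupling and ThioGlo3; nearly all actives have a fitted effect of over 70% in size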; further: potency means the concentration at half of the fitted maximal effect
N-terminal Xaa-Pro-Lys N-methyltransferase 1 (Homo sapiens), sequence (Q9BV86 whole entry, looked up): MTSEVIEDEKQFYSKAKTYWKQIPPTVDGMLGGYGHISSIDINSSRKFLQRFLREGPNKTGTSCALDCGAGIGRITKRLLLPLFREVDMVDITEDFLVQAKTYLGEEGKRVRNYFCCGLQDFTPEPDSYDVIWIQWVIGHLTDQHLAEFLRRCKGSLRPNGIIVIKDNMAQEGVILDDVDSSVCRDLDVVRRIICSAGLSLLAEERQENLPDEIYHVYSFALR
Outline: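 Inhibition of NTMT1 methylation of peptide SPKRIA is followed by converting SAH with SAHH and labelling the released thiol with ThioGlo3. Plates are read at 340/450nm before and 30 min after reagent addition, both at room temperature.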

[5] = tested on: Zika virus NS2B-NS3 protease (unlinked); test: Optimization of GU AMC qHTS for Zika virus inhibitors: Unlinked NS2B-NS3 protease assay (AID 1347151); further: nearly all actives have a fitted effect of over 80% in size; further: potency means the concentration at half of the fitted maximal effect
Outline: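 Fluorescence gain (340/450 nm) over 15 min at room temperature, ~20% conversion, gave percent inhibition fitted to a 4-parameter Hill equation; enzyme was unlinked NS2B-NS3 (25 nM final), pH 8.0 Tris buffer.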

[6] = tested on: Zika virus NS2B-NS3 protease; test: Primary screen GU AMC qHTS for Zika virus inhibitors (AID 1347154); further: nearly all actives have a fitted effect of over 70% in size
Outline: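 Fluorogenic AMC-substrate cleavage by noncovalent NS2B-NS3 protease complex (25 nM, pH 8.0 Tris buffer with Tween 20) followed for 15 minutes at room temperature (~20% conversion). Percent inhibition from ex340/em450 signal change, fitted by 4-parameter Hill equation.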

[7] = target: Lysine-specific demethylase 5B (Homo sapiens) (UniProt Q9UGL1); test: Optimization screen for KDM5B Histone Demethylases FDH coupled qHTS against the LOPAC library (AID 1347166); settings: KDM5B demethylation, FDH-coupled NADH fluorescence (FDH is formaldehyde dehydrogenase); at 57.5 µM (top of the series)
Lysine-specific demethylase 5B (Homo sapiens), sequence (Q9UGL1 whole entry, looked up): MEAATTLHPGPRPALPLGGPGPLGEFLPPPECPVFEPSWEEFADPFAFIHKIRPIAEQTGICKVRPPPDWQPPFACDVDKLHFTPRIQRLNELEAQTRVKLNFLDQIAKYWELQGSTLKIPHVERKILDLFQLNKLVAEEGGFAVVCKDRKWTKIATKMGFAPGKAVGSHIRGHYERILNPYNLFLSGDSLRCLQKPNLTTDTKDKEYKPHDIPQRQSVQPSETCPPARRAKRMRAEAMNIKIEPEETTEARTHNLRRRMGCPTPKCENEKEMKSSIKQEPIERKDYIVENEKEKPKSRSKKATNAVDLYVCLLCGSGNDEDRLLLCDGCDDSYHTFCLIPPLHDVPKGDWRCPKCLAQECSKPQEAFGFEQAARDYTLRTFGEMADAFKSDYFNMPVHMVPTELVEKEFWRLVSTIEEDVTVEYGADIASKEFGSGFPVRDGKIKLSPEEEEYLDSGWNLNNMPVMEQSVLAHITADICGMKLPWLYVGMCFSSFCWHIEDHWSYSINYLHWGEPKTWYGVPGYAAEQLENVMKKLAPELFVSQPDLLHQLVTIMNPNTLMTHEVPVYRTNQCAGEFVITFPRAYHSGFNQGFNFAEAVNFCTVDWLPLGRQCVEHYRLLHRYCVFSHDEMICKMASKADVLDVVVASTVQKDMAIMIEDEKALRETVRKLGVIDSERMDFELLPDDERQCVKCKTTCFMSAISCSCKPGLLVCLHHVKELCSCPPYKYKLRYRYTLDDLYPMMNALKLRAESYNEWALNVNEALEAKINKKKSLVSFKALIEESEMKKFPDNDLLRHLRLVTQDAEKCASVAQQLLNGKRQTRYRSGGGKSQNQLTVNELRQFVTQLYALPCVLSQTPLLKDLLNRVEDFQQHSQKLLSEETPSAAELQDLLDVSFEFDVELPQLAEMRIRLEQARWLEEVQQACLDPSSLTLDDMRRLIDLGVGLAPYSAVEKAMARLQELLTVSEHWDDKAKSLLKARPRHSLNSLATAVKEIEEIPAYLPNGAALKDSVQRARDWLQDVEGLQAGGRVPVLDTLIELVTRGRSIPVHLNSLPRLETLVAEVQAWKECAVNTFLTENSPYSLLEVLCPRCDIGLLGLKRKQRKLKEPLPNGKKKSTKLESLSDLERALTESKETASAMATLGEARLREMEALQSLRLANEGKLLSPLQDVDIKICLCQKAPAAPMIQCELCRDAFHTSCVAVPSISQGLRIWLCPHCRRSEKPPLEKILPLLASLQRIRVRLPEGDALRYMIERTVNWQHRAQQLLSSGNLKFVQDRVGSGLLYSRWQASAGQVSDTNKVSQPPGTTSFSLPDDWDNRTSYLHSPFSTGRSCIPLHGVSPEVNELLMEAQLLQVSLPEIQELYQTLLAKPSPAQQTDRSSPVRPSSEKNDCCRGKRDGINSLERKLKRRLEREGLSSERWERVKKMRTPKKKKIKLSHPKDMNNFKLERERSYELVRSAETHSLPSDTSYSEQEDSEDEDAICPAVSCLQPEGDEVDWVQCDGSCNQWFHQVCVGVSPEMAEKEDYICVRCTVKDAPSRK
Outline: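 KDM5BDeltaAP (200nM final) preincubated 10 min with compound, then 12.5uM H3K4Me3, 25uM a-ketoglutarate, ascorbate, Fe(II), NAD+ and FDH added; 50mM HEPES pH 7.5, 0.01% Tween-20. NADH fluorescence (340/450 nm) change over 30 min, room temperature.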

[8] = target: T1, Tyrosine-protein phosphatase non-receptor type substrate 1 (Homo sapiens) + Leukocyte surface antigen CD47 (Homo sapiens); test: CD47-SIRPalpha protein protein interaction - LANCE assay qHTS validation (AID 1347057; active means well fitted curve in the direction sought with a large enough effect in the signal ratio, with a control signal flat, not every such curve was filed as active; the % refers to the signal ratio)
Outline: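 First, His-tagged CD47 and Eu-labelled anti-His antibody met the compound for 30 min; next, site-specifically biotinylated SIRPalpha was added for 30 min; finally streptavidin-APC was added before reading the TR-FRET ratio.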

[9] = tested on: Zika virus NS2B-NS3 protease (linked construct); test: Primary screen NINDS Rhodamine qHTS for Zika virus inhibitors (AID 1347160); further: nearly all actives have a fitted effect of over 55% in size
Outline: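 In 10 mM Tris-HCl pH 8.0 containing 0.01% Tween 20, linked NS2B-NS3 protease (25 nM final) is exposed to test compounds for 15 min. Cleavage of 1.5 microM Rhodamine110 substrate is tracked by fluorescence over 15 min.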

[10] = OV-KATE Cancer Cell Toxicity qHTS against the NCATS CANVASS Library (AID 1347345)
Outline: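 1000 cells/well; 4 h settle; 11-pnt titration; 72 h, 37 degrees C, 5% CO2; CellTiter-Glo, 15min RT; luminescence read.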

| Compound | outcome [1] | Potency [2] | Potency [3] | Potency [4] | Potency [5] | Potency [6] | activity, negative = inhibition [7] [%] | Potency [8] | outcome [9] | outcome [10] |
| --- | --- | --- | --- | --- | --- | --- | --- | --- | --- | --- |
| OC1(c2ccc(Cl)cc2)CCN(Cc2c[nH]c3ccccc23)CC1 | inactive | inactive | inactive | inactive | inactive | inactive | -0.728 |  |  |  |
| CC[n+]1c(/C=C/C=C2/N(C)c3ccccc3C2(C)C)sc2ccccc21 |  | 7.36 µM (active) | inactive | 35.5 µM (active) |  |  | -25 |  |  |  |
| CCCCOc1cc(CC2CNC(=O)N2)ccc1OC (stereo not given) | inactive | inactive | inactive | inactive |  | inactive | -3.5 | inactive |  |  |
| Cc1ccccc1/C=C/C1=NCCN1 | inactive | inactive | inactive |  | inactive |  | -11.5 | inactive |  |  |
| CC(C)(C)c1cc(/C=C(\C#N)C(N)=S)cc(C(C)(C)C)c1O |  | inactive | inactive | inactive | 21.2 µM (active) | inactive | -26.1 | inactive |  |  |
| Nc1ccc2c3c(cccc13)C(=O)NC2=O |  | inactive | inactive | inactive |  |  | -16.6 |  |  |  |
| O=C(O)Cc1c[nH]c2ccc(O)cc12 | inactive | inactive | inactive | 56.2 µM (active) |  |  |  | inactive | inactive | inactive |
| CNCCc1cnc(CCC(c2ccccc2)c2ccccc2)[nH]1 |  | inactive | inactive |  | inactive |  | -15.1 | inactive |  |  |
| C=C1C[C@@]23CC[C@H]4[C@@](C)(CCC[C@@]4(C)C(=O)OC4OC(CO)C(O)C(O)C4O)[C@@H]2CC[C@]1(OC1OC(CO)C(O)C(O)C1OC1OC(CO)C(O)C(O)C1O)C3 (stereo not given in full) | inactive | inactive | inactive | inactive | inactive |  | -7.5 |  |  |  |
| N[C@@H](CS(=O)O)C(=O)O | inactive | inactive | inactive | inactive | inactive | inactive |  |  |  |  |
| CC1CNCCN1S(=O)(=O)c1cccc2cnccc12 (stereo not given) | inactive | inactive | inactive | inactive | inactive | inactive | -12.8 |  |  |  |
| N#C/C(=C\c1ccc(O)c(O)c1)C(=O)NCCCNC(=O)/C(C#N)=C/c1ccc(O)c(O)c1 |  |  | inactive | 39.8 µM (active) | 0.597 µM (active) |  |  |  |  |  |
| NC(=Nc1ccccc1)NC(=O)c1nc(Cl)c(N)nc1N |  | inactive | inactive | 56.2 µM (active) | 26.7 µM (active) | inactive |  | inactive |  |  |
| CCCCCC[C@@H]([C@@H](C)O)n1cnc2c(N)ncnc21 | inactive | inactive | inactive |  | inactive | inactive | -6.57 | inactive |  |  |
| CC(C)C[C@H](NC(=O)[C@H](O)[C@H](N)Cc1ccccc1)C(=O)O | inactive | inactive | inactive | inactive |  |  | -4.3 | inactive |  |  |
| c1ccc2nc(C3=NCCN3)ccc2c1 |  | inactive | 26.7 µM (active) | inactive |  | inactive |  | inactive |  |  |
| N[C@@H](Cc1ccc(O)c(I)c1)C(=O)O | inactive | inactive | inactive | inactive | inactive |  | -7.59 | inactive |  |  |

From PubChem BioAssay (NCATS)
